# Assay results from PubChem BioAssay (NCATS).
# Results filed as inconclusive are left out. A call without a number means that no potency is given here. Unmarked numbers belong to inactive results. Calls of active or inactive are those of the source. Calls come from the whole dose curve; as a rule, active = well fitted cell-killing curve with a large enough effect; inconclusive = small, poorly fitted or top-dose-only effect, or effect the other way; inactive = flat fitted curve, though single readings scatter.
# What was measured:
# Tov-21-G = experiment: Primary qHTS to identify gynecologic anti-cancer compounds using libraries of approved drugs and bioactive compounds (AID 1345084); conditions: Gynecologic cancer cell panel viability, ATPlite luminescence, 48 h; series mostly up to 57.5 µM; note: nearly all actives have a fitted effect of over 55% in size
# How it was run: (§1)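 In this quantitative HTS, cell killing is estimated from loss of ATP-dependent luciferase light. Cells see five compound concentrations over a 48 h exposure.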
# Tov112D = experiment: as above; conditions: Gynecologic cancer cell panel viability, ATPlite luminescence, 48 h; series mostly up to 57.5 µM
# How it was run: as §1
# Potency is the fitted concentration of half-maximal effect.
Structure (SMILES),Potency (Tov-21-G),Potency (Tov112D),"activity change, negative = cytotoxicity (Tov-21-G)","activity change, negative = cytotoxicity (Tov112D)"
COc1ccc(-c2csc(NC(=O)[C@H]3CCCCN3S(=O)(=O)c3ccc(C)cc3)n2)cc1,inactive,inactive,–,–
CN(C)c1ccnc2sc3c(=O)n(N4CCCCCC4)cnc3c12,inactive,inactive,–,–
Cc1cc(N2CCOCC2)ccc1Nc1nc(NC2CCCCC2)c2[nH]cnc2n1,inactive,inactive,–,–
COc1c2c(c(C)c3c1C(=O)OC3)O[C@@]1(C)C[C@@H](OC(C)=O)[C@]34O[C@](OC)(CC[C@]3(C)[C@H]1C2)OC4(C)C,inactive,inactive,–,–
COc1cc(C(C)C)c(Oc2cnc(N)nc2N)cc1I,inactive,inactive,–,–
CCOc1ccc(-n2c(C(C)N(Cc3cccnc3)C(=O)Cc3ccc(F)c(C(F)(F)F)c3)nc3ncccc3c2=O)cc1 (centres undefined),inactive,inactive,–,–
O=c1[nH]c([C@@H]2CCCN2)nc2c1oc1ccc(Cl)cc12,inactive,inactive,–,–
CCC(C)/C=C(C)/C=C/C1=CC2=C(Cl)C(=O)C(C)(OC(C)=O)C(=O)C2(O)C(OC)O1 (centres undefined),inactive,inactive,–,–
C=C1C(=O)O[C@@H]2/C=C(\CO)CC/C=C(\CO)[C@H](OC(C)=O)C(OC(=O)C(C)CC)C12 (some centres undefined),inactive,inactive,–,–
Cn1cc(C2=C(c3coc4ccccc34)C(=O)NC2=O)c2cc(Br)ccc21,inactive,inactive,–,–
Cn1nc(-c2ccc(C(F)(F)F)cc2)nc2c(=O)n(C)c(=O)nc1-2,12.6 µM (active),7.94 µM (active),–,–
COC1C=C(C)C(O)(CO)C2(C)CCCC(C)(C)C12 (centres undefined),inactive,inactive,–,–
CO[C@H]1O[C@@H]2O[C@@]3(C)CCC4[C@H](C)CCC([C@H]1C)[C@]42OO3 (some centres undefined),inactive,inactive,–,–
CC(=O)N1CCN(CCOc2ccc(C3CCN(C4=Nn5c(nnc5C(F)(F)F)CC4)CC3)cc2)CC1,inactive,inactive,–,–
Cc1[nH]c2ccc(F)cc2c1-c1nc2c3cccnc3c3ncccc3c2[nH]1,inactive,3.98 µM (active),–,–
COc1ccc(CCO[C@@H]2O[C@H](CO[C@H]3OC[C@](O)(CO)[C@H]3O)[C@@H](OC(=O)/C=C/c3ccc(O)c(O)c3)[C@H](O[C@@H]3O[C@@H](C)[C@H](O)[C@@H](O)[C@H]3O)[C@H]2O)cc1OC,inactive,inactive,–,–
O=C(c1c(F)ccc(NS(=O)(=O)N2CC[C@@H](F)C2)c1F)c1c[nH]c2ncc(-c3cnc(C4CC4)nc3)cc12,11.2 µM (active),inactive,–,–
O=C(NCc1ccc(OC(F)(F)F)cc1)C1c2c(F)cccc2C(=O)N1CCc1ccccn1 (centres undefined),inactive,inactive,–,–
CC(=O)N[C@H]1[C@H](O[C@H]2CC[C@@]3(C)C(CC[C@]4(C)C3CC=C3C5CC(C)(C)CC[C@]5(C(=O)O)C(O)C[C@]34C)C2(C)C)O[C@H](CO[C@@H]2O[C@H](C)[C@H](O)[C@H](O)[C@H]2O[C@@H]2OC[C@@H](O)[C@H](O)[C@H]2O)[C@@H](O)[C@@H]1O (some centres undefined),–,–,-0.865% [at 11.6 µM],-1.59% [at 11.6 µM]

Structure (SMILES),Potency (Tov-21-G),Potency (Tov112D),"activity change, negative = cytotoxicity (Tov-21-G)","activity change, negative = cytotoxicity (Tov112D)"
CC(C)=CCC[C@](C)(O[C@@H]1O[C@H](CO[C@@H]2OC[C@@H](O)[C@H](O)[C@H]2O)[C@@H](O)[C@H](O)[C@H]1O)[C@H]1CC[C@]2(C)[C@@H]1[C@H](O)C[C@@H]1[C@@]3(C)CC[C@H](O[C@@H]4O[C@H](CO)[C@@H](O)[C@H](O)[C@H]4O)C(C)(C)[C@@H]3CC[C@]12C,inactive,inactive,–,–
C[C@@H]1O[C@@H](O[C@H]2[C@H](OC(=O)[C@]34CCC(C)(C)C[C@H]3C3=CCC5[C@@]6(C)C[C@H](O)[C@H](O[C@@H]7O[C@H](C(=O)O)[C@@H](O)[C@H](O)[C@H]7O)[C@@](C)(CO)C6[C@H](O)C[C@@]5(C)[C@]3(C)C[C@H]4O)O[C@@H](CO)[C@@H]2O)[C@H](O)[C@H](O)[C@H]1O[C@@H]1OC[C@@H](O)[C@H](O[C@H]2OC[C@](O)(CO)[C@H]2O)[C@H]1O (some centres undefined),–,–,-13.8% [at 6.55 µM],-1.13% [at 6.55 µM]
C=C(C)C1=C[C@@]2(C)C(=CC1=O)CC[C@@H](O)[C@@H]2C,inactive,inactive,–,–
CC(C)(O)/C=C/C(=O)[C@](C)(O)[C@H]1[C@H](O)C[C@@]2(C)[C@@H]3CC=C4[C@@H](C[C@H](O[C@@H]5O[C@H](CO)[C@@H](O)[C@H](O)[C@H]5O)C(=O)C4(C)C)[C@]3(C)C(=O)C[C@]12C,inactive,inactive,–,–
C[C@@H](NC(=O)C(=O)c1c[nH]c2ccc([N+](=O)[O-])cc12)c1ccccc1,inactive,inactive,–,–
Cc1cc(C)c(-n2cc(C)c3c(Cl)nc(C)nc32)c(C)c1,inactive,inactive,–,–
C[C@@H]1CCCN1CCc1cc2cc(-c3ccc(C#N)cc3)ccc2o1,inactive,inactive,–,–
O=C1Nc2ccccc2-c2nc3ccccc3c(=O)n2-c2c(O)cccc21,inactive,inactive,–,–
O=C(NCCCCN1CCN(c2cccc(Cl)c2Cl)CC1)c1cc2ccccc2s1,inactive,inactive,–,–
NC(N)=N/N=C/c1ccccc1Cl,inactive,inactive,–,–
CCC(CC)Nc1nc(C)c(-c2ccc(OC(F)(F)F)cc2OC)nc1OC,inactive,inactive,–,–
Cc1cccc(N2CCN(C(=O)c3cc(S(=O)(=O)N(C)C)ccc3N3CCCC3)CC2)c1C,inactive,inactive,–,–
C=CC(C)(C)C12CC3C(=O)N4C(CC5(C(C)(C)C=C)c6ccccc6NC45)C(=O)N3C1Nc1ccccc12 (centres undefined),inactive,inactive,–,–
CC[C@H]1OC(=O)[C@H](C)[C@@H](O[C@H]2C[C@@](C)(OC)[C@@H](O)[C@H](C)O2)[C@H](C)[C@@H](O[C@H]2O[C@H](C)C[C@H](N(C)C)[C@H]2O)[C@](C)(O)C[C@@H](C)C(=O)[C@H](C)[C@@H](O)[C@]1(C)O,inactive,inactive,–,–
C=C1C(=O)OC2C1CCC1(C)C(O)CCC(=C)C21 (centres undefined),inactive,inactive,–,–
COc1ccc(-n2c(SCCCN3C(=O)c4cccc5cccc(c45)C3=O)nnc2-c2ccncc2)cc1,inactive,inactive,–,–
CC(C)Oc1ccc(-c2cnc3c(-c4ccnc5ccccc45)cnn3c2)cc1,inactive,inactive,–,–
CCC/C=C/C(=O)O[C@H]1CC(C)(C)CC2[C@@]13[C@H](O)C[C@]1(C)[C@@]2(CCC2[C@@]4(C)CC[C@H](O[C@@H]5O[C@H](C(=O)O)[C@@H](O)[C@H](O[C@@H]6O[C@H](CO)[C@H](O)[C@H](O)[C@H]6O[C@@H]6O[C@@H](C)[C@H](O)[C@@H](O)[C@H]6O[C@@H]6OC[C@](O)(CO)[C@H]6O)[C@H]5O[C@@H]5O[C@H](CO)[C@H](O)[C@H](O)[C@H]5O)C(C)(C)C4CC[C@]21C)O[C@H]3O (some centres undefined),–,–,-24.3% [at 6.55 µM],7.77% [at 6.55 µM]
C=C(C)[C@@H]1CC[C@]2(C(=O)O)CC[C@]3(C(=O)O)[C@H](CCC4[C@@]5(C)CCC(=O)C(C)(C)C5CC[C@]43C)C12 (some centres undefined),inactive,inactive,–,–

Structure (SMILES),Potency (Tov-21-G),Potency (Tov112D),"activity change, negative = cytotoxicity (Tov-21-G)","activity change, negative = cytotoxicity (Tov112D)"
COc1cc(-c2cn(C3CCc4c(F)cccc4N(CC(F)(F)F)C3=O)nn2)ccc1-n1cnc(C)c1 (centres undefined),inactive,inactive,–,–
C=C1C(=O)OC2C3=C(C)C(=O)CC3C(C)CC(O)C12 (centres undefined),inactive,inactive,–,–
Nc1nc(OCc2cc(Br)cs2)c2[nH]cnc2n1,inactive,inactive,–,–
COC(=O)C[C@H]1[C@]2(C)C3=C(C)[C@H](c4ccoc4)C[C@H]3O[C@@H]2[C@H](O)C2[C@](C)(C(=O)OC)C=CC(=O)[C@@]21C (some centres undefined),inactive,inactive,–,–
O=C(Nc1ccccc1)N1CCN(c2nc(-c3ccccc3)ns2)CC1,inactive,inactive,–,–
c1cc(-c2cnn3cc(-c4ccc(N5CCNCC5)cc4)cnc23)c2cccnc2c1,inactive,inactive,–,–
Cc1ccccc1C(C(=O)NC1CCCCC1)N(C(=O)Cn1cnc2ccccc21)c1cccc(F)c1 (centres undefined),inactive,inactive,–,–
CC(=O)OC1CCC2(C)C(CCC3(C)C2CC=C2C4C(C)C(C)CCC4(C)CCC23C)C1(C)C(=O)O (centres undefined),inactive,inactive,–,–
CNCCCC1(c2ccccc2)OC(C)(C)c2ccccc21 (centres undefined),inactive,inactive,–,–
CC1OC(OC2C(O)COC(O[C@@H]3[C@@H](O)[C@@H](O)[C@H](OC4C(OC(=O)[C@]56CCC(C)(C)CC5C5=CCC7[C@@]8(C)C[C@H](O)[C@H](OC9OC(CO)C(O)C(O)C9O)[C@@](C)(CO)C8[C@H](O)C[C@@]7(C)[C@]5(C)CC6)OCC(O)C4O)O[C@H]3C)C2O)C(O)C(O)C1O (some centres undefined),–,–,-21.3% [at 6.55 µM],-9.06% [at 6.55 µM]
O[C@@](Cc1ncc(CC2(C(F)(F)F)CC2)[nH]1)(c1ccc(-n2cccn2)cc1)C(F)(F)F,inactive,inactive,–,–
CCC(CC)(NC(=O)C(C)C)C(=O)N[C@@H](CCCN=C(N)N)C(=O)NC1(C(=O)NC(c2ccc(F)cc2)c2ccc(F)cc2)CCCC1,inactive,inactive,–,–
CC(=O)Nc1cccc(Nc2ncnc(N3CCC(OCc4ccc(OC(F)(F)F)cc4)CC3)n2)c1C,inactive,inactive,–,–
Cc1c(OCc2cccc(-c3ccc(C(=O)O)cc3)c2)cc2c(c1C)C(=O)C(C1CCCC1)C2 (centres undefined),inactive,inactive,–,–
C=C[C@](C)(O)CC[C@H]1C(C)=CC(=O)[C@H]2C(C)(C)CCC[C@]12C,inactive,inactive,–,–
CN(C)CCN(Cc1ccccc1)C(=O)c1cc(-c2ccc(F)cc2)n2nc(C(C)(C)C)cc2n1,inactive,inactive,–,–
Cc1cc(-c2nc(-c3ccc(OC(F)(F)F)cc3)no2)nn1Cc1ccnc(N2CCN(C3CC3)CC2)c1,inactive,inactive,–,–
Fc1ccc(N2CCCCC2)c(NC(=S)c2ccncc2)c1,inactive,inactive,–,–
C=C(CCC1C(C)(O)CCC2C(C)(C)C(O)CCC12C)C(O)CO (centres undefined),inactive,inactive,–,–
